According to PubChem BioAssay (NCI):
Compounds without any hit were thinned out: in the full panel of roughly 79,000, 15% have a hit. The source made the active and inactive calls. No stated cut-off is given here; in the data, active means growth inhibition above about 70%; inactive means the rest.

Assay: NCI Yeast Anticancer Drug Screen. Data for the rad50 strain (AID 155);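 further: 0% = growth of vehicle-only cultures of the same strain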
Conditions: S. cerevisiae rad50 strain growth inhibition; at 50.0 µM; active compounds read high
In short: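 Growth of the mutant yeast was measured after compound exposure and referenced to vehicle-treated cultures.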

Structure (SMILES)	growth inhibition
CN(C)c1ccc(C2=C([O-])C(=C3C=CC(=[N+](C)C)C=C3)C2=O)cc1	-10.4% (inactive)
COc1ccc(NCc2ccc(C)cc2)cc1	-2.55% (inactive)
NC(=O)NC(CCCN=C(N)N)C(=O)O (stereo unspecified)	-21.4% (inactive)
CCCCCCC(=O)CCCCCCCCCCCCC(=O)OC	2.3% (inactive)
O=C1Nc2ccccc2CCc2ccccc21	-18.1% (inactive)
c1coc(-c2nc(N=C3N=c4ccccc4=N3)[nH]c2-c2ccco2)c1	16.6% (inactive)
Cc1ccc(NC(=S)NCCO)cc1	-25.4% (inactive)
CCOc1cccc(/C=C2\N=C(c3ccccc3)OC2=O)c1	4.35% (inactive)
O=C(/C=N/O)Nc1cc(Cl)ccc1Cl	17.6% (inactive)
Cc1nc2c(Cl)cc(Cl)c(Cl)c2s1	9.65% (inactive)
CCOC(=O)c1nc2cc(C)c(C)cc2[nH]c1=O	5.45% (inactive)
CC(=O)CC1CCCC(CC(C)=O)N1C (stereo unspecified)	-9.3% (inactive)
S=C(NNc1ccccc1)NC1CCCCC1	7.35% (inactive)
CCCCCCCCCCCCCCCC(C)(C)O	-29% (inactive)
Cc1cccc(C)c1NC(=S)N(C)C	-8.8% (inactive)
Nc1cc(S(=O)(=O)c2ccc(O)c(N)c2)ccc1O	5.1% (inactive)
O=CNC(Cc1ccc(O)cc1)C(=O)O (stereo unspecified)	4.1% (inactive)
CC(=O)NS(=O)(=O)c1ccc2sc(C)nc2c1	-32% (inactive)
CCCCCCCCCCCC(=O)CCCCC	-29.5% (inactive)

Structure (SMILES)	growth inhibition
COc1ccc(/C=C/C(=O)c2ccc(Cl)cc2)c(OC)c1	20.5% (inactive)
c1cc[n+](CCNCC[n+]2ccccc2)cc1	8.55% (inactive)
O=C1OC(c2ccccc2)=N/C1=C/c1cccs1	6.85% (inactive)
O=C(Cc1cccc2ccccc12)N/N=C/c1ccc2c(c1)CCC2	14.9% (inactive)
O=C1c2ccccc2C(=O)N1/N=C/c1cc(Cl)cc(Cl)c1O	0.95% (inactive)
Cc1ccc(S(=O)(=O)Nc2ccccc2C2Nc3ccccc3C(=O)O2)cc1 (stereo unspecified)	-23.5% (inactive)
CC1=NOC(=O)C1C(C)(C)C1C(=O)ON=C1C (stereo unspecified)	8.25% (inactive)
CCOC(=O)c1c(C)nc(C)c(C(=O)OCC)c1-c1cccc([N+](=O)[O-])c1	29.1% (inactive)
CC12CC3(C)CC(C)(C1)CC(C(Cl)C(=O)O)(C2)C3 (stereo unspecified)	50.7% (inactive)
COc1ccc2c(c1C)CN1CCc3cc4c(cc3C1=C2)OCO4	23.1% (inactive)
O=C(O)c1ccccc1C(=O)NNC(=O)c1ccccc1C(=O)O	4.65% (inactive)
Cc1ccc2c(c1)=N/C(=N\c1nc(O)c(O)[nH]1)N=2	7.4% (inactive)
Cc1ccc2nc3c(nc2c1)-c1cccc2cccc-3c12	-18.6% (inactive)
C/C=C(/C)N(C(C)=O)N(C(C)=O)c1ccc([N+](=O)[O-])cc1[N+](=O)[O-]	5.75% (inactive)
CCOc1ccc(N=c2ssc(SC)c2-c2ccccc2)cc1	3.4% (inactive)
C[Si]1(C)N[Si](C)(C)N[Si](C)(C)N1	13.2% (inactive)
CCCCCCCCCCCCOc1ccccc1	6.15% (inactive)
O=C(CCc1ccc(O)cc1)N/N=C/c1cc(Br)ccc1O	-29.6% (inactive)
CC(/C=N/N1C(=O)c2ccccc2C1=O)c1ccccc1 (stereo unspecified)	12.8% (inactive)

Assay: NCI Yeast Anticancer Drug Screen. Data for the mec2-1 strain (AID 157)
Conditions: S. cerevisiae mec2-1 strain, at 50.0 µM, active compounds read high
In short: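 Readout is yeast growth inhibition, normalised to vehicle-treated controls, in the mec2-1 strain exposed to compound.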

Structure (SMILES)	growth inhibition
CN(C)c1ccc(C2=C([O-])C(=C3C=CC(=[N+](C)C)C=C3)C2=O)cc1	-15.2% (inactive)
COc1ccc(NCc2ccc(C)cc2)cc1	-17.1% (inactive)
NC(=O)NC(CCCN=C(N)N)C(=O)O (stereo unspecified)	-36.3% (inactive)
CCCCCCC(=O)CCCCCCCCCCCCC(=O)OC	-1.65% (inactive)
O=C1Nc2ccccc2CCc2ccccc21	-34.3% (inactive)
c1coc(-c2nc(N=C3N=c4ccccc4=N3)[nH]c2-c2ccco2)c1	18.9% (inactive)
Cc1ccc(NC(=S)NCCO)cc1	-41.8% (inactive)
CCOc1cccc(/C=C2\N=C(c3ccccc3)OC2=O)c1	25% (inactive)
O=C(/C=N/O)Nc1cc(Cl)ccc1Cl	15.4% (inactive)
Cc1nc2c(Cl)cc(Cl)c(Cl)c2s1	5.15% (inactive)
CCOC(=O)c1nc2cc(C)c(C)cc2[nH]c1=O	-5.4% (inactive)
CC(=O)CC1CCCC(CC(C)=O)N1C (stereo unspecified)	-19.2% (inactive)
S=C(NNc1ccccc1)NC1CCCCC1	-37.2% (inactive)
CCCCCCCCCCCCCCCC(C)(C)O	-27.6% (inactive)
Cc1cccc(C)c1NC(=S)N(C)C	-7.3% (inactive)
Nc1cc(S(=O)(=O)c2ccc(O)c(N)c2)ccc1O	-0.85% (inactive)
O=CNC(Cc1ccc(O)cc1)C(=O)O (stereo unspecified)	-30.4% (inactive)
CC(=O)NS(=O)(=O)c1ccc2sc(C)nc2c1	-22.6% (inactive)
CCCCCCCCCCCC(=O)CCCCC	-17.1% (inactive)

Structure (SMILES)	growth inhibition
COc1ccc(/C=C/C(=O)c2ccc(Cl)cc2)c(OC)c1	-11.9% (inactive)
c1cc[n+](CCNCC[n+]2ccccc2)cc1	-7.75% (inactive)
O=C1OC(c2ccccc2)=N/C1=C/c1cccs1	-23.1% (inactive)
O=C(Cc1cccc2ccccc12)N/N=C/c1ccc2c(c1)CCC2	-13.2% (inactive)
O=C1c2ccccc2C(=O)N1/N=C/c1cc(Cl)cc(Cl)c1O	-17.4% (inactive)
Cc1ccc(S(=O)(=O)Nc2ccccc2C2Nc3ccccc3C(=O)O2)cc1 (stereo unspecified)	-7.4% (inactive)
CC1=NOC(=O)C1C(C)(C)C1C(=O)ON=C1C (stereo unspecified)	-0.7% (inactive)
CCOC(=O)c1c(C)nc(C)c(C(=O)OCC)c1-c1cccc([N+](=O)[O-])c1	2.35% (inactive)
CC12CC3(C)CC(C)(C1)CC(C(Cl)C(=O)O)(C2)C3 (stereo unspecified)	22.8% (inactive)
COc1ccc2c(c1C)CN1CCc3cc4c(cc3C1=C2)OCO4	17.4% (inactive)
O=C(O)c1ccccc1C(=O)NNC(=O)c1ccccc1C(=O)O	-5.3% (inactive)
Cc1ccc2c(c1)=N/C(=N\c1nc(O)c(O)[nH]1)N=2	-15.3% (inactive)
Cc1ccc2nc3c(nc2c1)-c1cccc2cccc-3c12	-43% (inactive)
C/C=C(/C)N(C(C)=O)N(C(C)=O)c1ccc([N+](=O)[O-])cc1[N+](=O)[O-]	-18.2% (inactive)
CCOc1ccc(N=c2ssc(SC)c2-c2ccccc2)cc1	-10.8% (inactive)
C[Si]1(C)N[Si](C)(C)N[Si](C)(C)N1	-19.6% (inactive)
CCCCCCCCCCCCOc1ccccc1	-14.3% (inactive)
O=C(CCc1ccc(O)cc1)N/N=C/c1cc(Br)ccc1O	-38.4% (inactive)
CC(/C=N/N1C(=O)c2ccccc2C1=O)c1ccccc1 (stereo unspecified)	-11.6% (inactive)
